Each structure is given as a SMILES string. This is part of a sample that, as a whole, favours compounds with a hit. Of some 83,000 tested, about 20% had one in any assay.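 Cells were grown in 96-well plates and exposed to the test compound at a single concentration for 48 hours; results are reported as percent growth, with values below 10 considered active.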 A number with no mark means an inactive call. Activity calls are given as the source filed them.

The source of these data is PubChem BioAssay (NCI).

Some test systems named below: DU-145 prostate; K-562 leukemia; MALME-3M melanoma; MDA-MB-231 breast; RXF 393 renal; SF-268 CNS; SF-295 CNS; SF-539 CNS; UACC-257 melanoma; M14 melanoma; HCT-15 colon; HT29 colon; SNB-75 CNS; SNB-19 CNS; U251 CNS; PC-3 prostate; SK-MEL-5 melanoma; UACC-62 melanoma; LOX IMVI melanoma; SK-MEL-28 melanoma.
Common to all, as to test: NCI-60 one-dose screen, 48 h (100 = growth as untreated, 0 = no growth, -100 = all killed)
Details in all cases: 10 µM

For `C=CCc1cc(Nc2c3ccc(Cl)cc3nc3ccc(OC)cc23)cc(CN(CC)CC)c1O`, the growth with DU-145 prostate was 20.5%; with K-562 leukemia, 3.36% (active); in the test on MALME-3M melanoma, 2.15% (active); in the test with MDA-MB-231 breast it was 0.676% (active); with RXF 393 renal it was 32.1%; in the test on SF-268 CNS, 23%. In addition, the growth was -2.05% (active) in the test with SF-295 CNS; 21.2% with SF-539 CNS; 4.74% (active) in the test with UACC-257 melanoma; 19.8% in the test with M14 melanoma; 9.53% (active) in the test on HCT-15 colon; 3.04% (active) in the test on HT29 colon. Moreover, the growth in the test on SNB-75 CNS was 13%; with SNB-19 CNS it was 20.6%; with U251 CNS, 12.5%; in the test on PC-3 prostate, 9.79% (active); with SK-MEL-5 melanoma, -92.7% (active); in the test with UACC-62 melanoma, 19.1%. The growth in the test with LOX IMVI melanoma is -32.9% (active); with SK-MEL-28 melanoma it was 39.1%.

For the compound `CC(=O)OCC(COC(C)=O)(COC(C)=O)COC(C)=O`, the growth was 103% in the test on DU-145 prostate; 95.4% in the test on K-562 leukemia; 94.6% in the test with MALME-3M melanoma; 105% in the test on MDA-MB-231 breast; 104% in the test on RXF 393 renal; 94.7% in the test with SF-268 CNS. Further, the growth in the test with SF-295 CNS is 103%; with SF-539 CNS, 111%; with UACC-257 melanoma, 103%; in the test with M14 melanoma it was 108%; in the test with HCT-15 colon, 102%; with HT29 colon, 102%. In addition, the growth was 105% in the test on SNB-75 CNS; 104% in the test with SNB-19 CNS; 103% in the test with U251 CNS; 102% with PC-3 prostate; 93% with SK-MEL-5 melanoma; 103% with UACC-62 melanoma. The growth in the test with LOX IMVI melanoma was 98.1%; in the test with SK-MEL-28 melanoma, 121%.

Turning to `O=C(CCl)N1c2ccccc2Sc2ccc3ccccc3c21`, the growth with DU-145 prostate was -90.8% (active); in the test on K-562 leukemia, -0.331% (active); in the test on MALME-3M melanoma it was -43.4% (active); with MDA-MB-231 breast, -72.5% (active); in the test with RXF 393 renal it was -33.4% (active); in the test with SF-268 CNS, -59.4% (active). Further, the growth was -2.09% (active) in the test on SF-295 CNS; -60.9% (active) in the test with SF-539 CNS; -36.6% (active) in the test on UACC-257 melanoma; -52.1% (active) in the test on M14 melanoma; -51.3% (active) in the test on HCT-15 colon; -76.1% (active) in the test with HT29 colon. Moreover, the growth in the test on SNB-75 CNS was 3.3% (active); with SNB-19 CNS, 69.7%; in the test on U251 CNS, 0.19% (active); in the test on PC-3 prostate it was -86.6% (active); in the test on SK-MEL-5 melanoma it was 22.9%; with UACC-62 melanoma, -0.738% (active). The growth in the test on LOX IMVI melanoma was -78.3% (active); in the test on SK-MEL-28 melanoma, 19.6%.

Regarding `CCOc1cc(Br)c(C(C)NC(=O)c2cccc(OC)c2)cc1OCC` (stereo not given), the growth in the test with DU-145 prostate was 93.4%; in the test with K-562 leukemia, 8.6% (active); in the test with MALME-3M melanoma it was -9.34% (active); in the test with MDA-MB-231 breast, 39%; in the test with RXF 393 renal, 41.6%; in the test on SF-268 CNS it was 75.5%. In addition, the growth was 92.1% in the test on SF-295 CNS; 76.2% in the test on SF-539 CNS; -66.9% (active) in the test on UACC-257 melanoma; -67.2% (active) in the test with M14 melanoma; 59.8% in the test on HCT-15 colon; 17.7% with HT29 colon. The growth in the test with SNB-75 CNS was 76.7%; in the test on SNB-19 CNS, 98.3%; in the test with U251 CNS, 58.4%; in the test on PC-3 prostate, 64.9%; in the test on SK-MEL-5 melanoma, 45.1%; in the test with UACC-62 melanoma it was -56.2% (active). In addition, the growth was 73.4% with LOX IMVI melanoma and 5.81% (active) in the test on SK-MEL-28 melanoma.

Consider `COc1cc(-c2nc3ccccc3[nH]2)ccc1OCC(=O)N=Nc1c(O)[nH]c2ccccc12`, for which the growth in the test on DU-145 prostate is 99.7%; in the test on K-562 leukemia, 17.5%; in the test on MALME-3M melanoma, 54.6%; with MDA-MB-231 breast it was 88.8%; with RXF 393 renal, 106%; with SF-268 CNS, 94.1%. The growth in the test with SF-295 CNS was 95.9%; with SF-539 CNS it was 97.8%; in the test on UACC-257 melanoma, 105%; with M14 melanoma, 83.3%; in the test with HCT-15 colon it was 99.4%; with HT29 colon, 91.5%. In addition, the growth was 98.1% in the test on SNB-75 CNS; 98.4% in the test with SNB-19 CNS; 32.1% in the test on U251 CNS; 64% in the test on PC-3 prostate; 68.9% in the test on SK-MEL-5 melanoma; 94.9% in the test with UACC-62 melanoma. The growth is 83.4% with LOX IMVI melanoma and 101% with SK-MEL-28 melanoma.

`NC1CCC(Nc2nc(NCc3ccc(-c4ccccc4O)nc3)c3ncn(C4CCCC4)c3n2)CC1` (stereo not given): the growth in the test with DU-145 prostate is -4.56% (active); in the test with K-562 leukemia, -41.2% (active); in the test with MALME-3M melanoma, -76.1% (active); in the test with MDA-MB-231 breast it was -22% (active); in the test on RXF 393 renal, -67.4% (active); in the test on SF-268 CNS, -25.8% (active). Besides, the growth is -14.4% (active) in the test with SF-295 CNS; -81% (active) in the test with SF-539 CNS; -68.6% (active) in the test on UACC-257 melanoma; -81.5% (active) with M14 melanoma; -4.18% (active) with HCT-15 colon; -22.5% (active) in the test on HT29 colon. The growth with SNB-75 CNS was -70.1% (active); with SNB-19 CNS, 8.53% (active); with U251 CNS, -23% (active); with PC-3 prostate, -3.87% (active); in the test on SK-MEL-5 melanoma it was -94.1% (active); in the test on UACC-62 melanoma, -55% (active). Further, the growth with LOX IMVI melanoma is -82.8% (active); with SK-MEL-28 melanoma, -58.9% (active).

Consider `CC(C)c1[nH]nc2c(NCc3ccc(-c4ccccn4)cc3)nc(SCCN)nc12`, for which the growth is 5.83% (active) with DU-145 prostate; 3.89% (active) with K-562 leukemia; -41.3% (active) in the test on MALME-3M melanoma; 5.07% (active) in the test on MDA-MB-231 breast; -71.4% (active) in the test on RXF 393 renal; -0.883% (active) in the test with SF-268 CNS. Also, the growth in the test with SF-295 CNS was 4.57% (active); with SF-539 CNS it was -54.4% (active); with UACC-257 melanoma, 1.34% (active); in the test on M14 melanoma, -43.1% (active); with HCT-15 colon, 7.24% (active); in the test on HT29 colon it was -24.2% (active). Also, the growth with SNB-75 CNS is -78.5% (active); with SNB-19 CNS, 12.2%; in the test with U251 CNS it was 5.64% (active); with PC-3 prostate, -0.489% (active); in the test with SK-MEL-5 melanoma, -38.6% (active); in the test with UACC-62 melanoma, -10.2% (active). Further, the growth with LOX IMVI melanoma was -18.5% (active); with SK-MEL-28 melanoma, -13.8% (active).

With `CC(C)C(C)C(N)C(=O)O` (stereo not given), the growth in the test with DU-145 prostate is 105%; in the test on K-562 leukemia it was 90.8%; in the test with MALME-3M melanoma it was 95.9%; in the test with MDA-MB-231 breast, 125%; in the test on RXF 393 renal it was 108%; with SF-268 CNS, 107%. The growth with SF-295 CNS is 117%; in the test on SF-539 CNS, 101%; with UACC-257 melanoma, 108%; in the test on M14 melanoma, 94.1%; in the test with HCT-15 colon, 97.6%; in the test with HT29 colon, 107%. In addition, the growth with SNB-75 CNS was 95.2%; with SNB-19 CNS it was 115%; in the test with U251 CNS, 103%; in the test with PC-3 prostate, 98.2%; in the test on SK-MEL-5 melanoma, 102%; in the test with UACC-62 melanoma it was 113%. Moreover, the growth with LOX IMVI melanoma is 96%; in the test with SK-MEL-28 melanoma, 108%.
